Results on 48 molecules are retold here after PubChem BioAssay (NCATS).

Results filed as inconclusive are left out. A call without a number means that no potency is given here. Calls of active or inactive are those of the source. Unless noted, calls come from the whole dose curve; as a rule, active = well fitted curve in the direction sought with a large enough effect; inconclusive = small, poorly fitted or top-dose-only effect, or another doubt; inactive = no such curve, though single readings can be large; an effect the other way counts as inactive or inconclusive.

Test [1] in a line: Cell Viability - LYMP2-001 (AID 921).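 Note: potency is the fitted concentration of half-maximal effect; cells exposed to compound for 24 h at 37 °C; nearly all actives have a fitted effect of over 70% in size.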 In a few lines:
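A lymphoblastoid cell line of human origin was treated with library compounds across a concentration series for 24 hours, and viable cell number was estimated from ATP-driven luciferase light output. Hill modeling gave AC50.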

Test [2] is described as follows: MultiTox-Fluor Cytotoxicity Assay - LYMP1-001 - Dead Cells (AID 946).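 Note: potency is the fitted concentration of half-maximal effect; cells exposed to compound for 16 h.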 The method in brief: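 Seed 2500 LYMP1-001 cells/well, incubate 5 hr at 37 C; add compound, 16 hr at 37 C; add MultiTox-Fluor reagent, 60 min RT; read dead-cell fluorescence Ex/Em=485/520. Normalize to DMSO and 15 uM tetraoctylammonium bromide.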
The nature of test [3]: MultiTox-Fluor Cytotoxicity Assay - LYMP1-001 - Live Cells (AID 947). Note: potency is the fitted concentration of half-maximal effect.
Test [4] can be described thus: Cell Viability - LYMP1-002 - Assay at 16 hr (AID 948). Note: potency is the fitted concentration of half-maximal effect. In a few lines: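 In this qHTS, lymphoblastoid LYMP1-002 cells (human) receive compounds for 16 hr at 37 C. Viability is taken from CellTiter-Glo ATP luminescence, and AC50 derives from standard Hill fits.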
A short description of test [5]: MultiTox-Fluor Cytotoxicity Assay - LYMP1-002 - Live Cells (AID 955).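 Note: potency is the fitted concentration of half-maximal effect; cells exposed to compound for 16 hours.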 The method in brief:
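Cytotoxicity in the human lymphoblastoid line LYMP1-002 is measured as loss of live-cell protease activity after 16 h treatment in complete culture medium. AC50 is derived from Hill-equation fits of qHTS concentration-response data.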

Test [6] can be described thus: MultiTox-Fluor Cytotoxicity Assay - LYMP1-002 - Dead Cells (AID 960). Note: nearly all actives have a fitted effect of over 60% in size. Note: potency is the fitted concentration of half-maximal effect. The method in brief:
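Acute cytotoxicity in a human lymphoblastoid line is scored as rising dead-cell protease signal after 16 hr exposure at 37 C, measured fluorometrically (485/520).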

A short description of test [7]: MultiTox-Fluor Cytotoxicity Assay - LYMP1-003 - Dead Cells (AID 961).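 Note: potency is the fitted concentration of half-maximal effect; cells exposed to compound for 16 h at 37 °C; nearly all actives have a fitted effect of over 70% in size.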 The method in brief: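 LYMP1-003 lymphoblastoid, 2500 cells/well, 5 hr settle then 16 hr cpd at 37 C; MultiTox-Fluor reagent 60 min RT; Ex/Em 485/520 dead-cell signal; norm. DMSO = 0%, 15 uM tetraoctylammonium bromide = 100%; Hill AC50.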
Test [8] is described as follows: MultiTox-Fluor Cytotoxicity Assay - LYMP1-003 - Live Cells (AID 962).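 Note: potency is the fitted concentration of half-maximal effect; cells exposed to compound for 16 hours at 37 °C.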 In a few lines:
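Cells plated at 2500 per well and incubated 5 hr; compounds added and incubated 16 hr at 37 C; MultiTox-Fluor reagent added for 60 min at room temperature; fluorescence of liberated AFC measured at 405/510 nm.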

Test [9] is described as follows: Cell Viability - LYMP1-003 - Assay at 24 hr (AID 963). Note: potency is the fitted concentration of half-maximal effect. In a few lines:
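Acute toxicity in LYMP1-003 lymphoblastoid cells: 24 hr compound treatment at 37 C, ATP measured with CellTiter-Glo after 30 min at room temperature. AC50 derived by fitting the Hill equation to qHTS titrations.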

Test [10] is described as follows: Cell Viability - LYMP1-003 - Assay at 40 hr (AID 964). Note: potency is the fitted concentration of half-maximal effect; nearly all actives have a fitted effect of over 60% in size. The method in brief: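 This qHTS cytotoxicity screen treats human lymphoblastoid cells (LYMP1-003) with compounds for 40 hr and quantifies cellular ATP via luciferase luminescence.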
Test [11] in a line: Cell Viability - LYMP2-003 (AID 965).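 Note: potency is the fitted concentration of half-maximal effect; cells exposed to compounds for 24 h before reading; nearly all actives have a fitted effect of over 50% in size.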 The method in brief:
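qHTS, human lymphoblastoid line, 2500 cells/well, complete medium. 24 h drug, 37 C. ATP-based luminescent readout; Hill-fit AC50.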

Test [12] in a line: Cell Viability - LYMP2-004 (AID 966). Note: potency is the fitted concentration of half-maximal effect; nearly all actives have a fitted effect of over 65% in size. In a few lines:
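Acute toxicity is scored as a concentration-dependent drop in intracellular ATP, quantified by luciferase luminescence, in human lymphoblastoid cells exposed to compound for 24 hr. AC50 derives from Hill-equation modelling.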

Test [13] can be described thus: qHTS Assay for Identification of Small Molecule Agonists for Thrombopoietin (TPO) Signaling Pathway (AID 917). The method in brief: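 IL-3-dependent murine pro-B Ba/F3 cells, stably transfected with human TPO receptor and GpIIb-promoter luciferase, are incubated 24 hrs at 37 C with test compound and 26 pM TPO; luciferase signal is read after 10 min at room temperature.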
A general note: Quantitative high-throughput screening tests each substance at several concentrations.

Test [14] concerns the target Pyruvate kinase (Leishmania mexicana) (UniProt Q27686). Nature of the test: qHTS Validation Assay for Inhibitors of Leishmania Mexicana Pyruvate Kinase (AID 945). In a few lines:
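The enzyme is a highly purified E451W mutant of LmPYK used at 0.2 nM. It converts 0.5 mM PEP and 0.1 mM ADP over 1 h at room temperature; product ATP is quantified by luciferase luminescence relative to DMSO controls.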

Test [15] concerns the target Pyruvate kinase PKM (Homo sapiens) (UniProt P14618). The test can be described thus: qHTS Assay for Activators of Human Muscle Pyruvate Kinase (AID 954; active = well fitted curve in the direction sought with a large enough effect, not every such curve was filed as active). In a few lines:
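Reaction: 0.1 nM purified PKM2 with 0.5 mM phosphoenolpyruvate and 0.1 mM ADP, room temperature, 1 h. Readout: luciferase-based ATP luminescence after stop reagent. Activators judged against a 0.3 nM enzyme column.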

The target of test [16] is Alpha-galactosidase (Coffea arabica) (UniProt Q42656). Nature of the test: Counterscreen for Glucocerebrosidase Inhibitors: qHTS Assay for Coffee Bean alpha-Galactosidase at pH 4.5 (AID 957). Note: series mostly up to about 77 µM. In a few lines: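 AC50 values derive from Hill-equation modeling of concentration-response data, normalized to no-enzyme and full-activity controls. The pH 4.5 citrate assay used 2 nM coffee bean enzyme and 80 uM fluorogenic substrate for 20 min.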
(Counterscreens check selectivity or assay interference.)

Test [17] concerns the target Cytochrome P450 2C19 (Homo sapiens) (UniProt P33261). The test can be described thus: qHTS Assay for Inhibitors and Substrates of Cytochrome P450 2C19 (AID 899). Note: nearly all actives have a fitted effect of over 60% in size. In a few lines:
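Signal comes from luciferase acting on luciferin released by CYP2C19-mediated hydroxylation of Luciferin-H EGE, 10uM (KM). Assay mix: 5nM enzyme, 50mM KPO4; 60 min at 37C with NADPH regeneration. Data normalized against 57uM ketoconazole.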

In test [18] the target is Muscarinic acetylcholine receptor M1 (Rattus norvegicus) (UniProt P08482). The test can be described thus: qHTS Assay for Antagonists of Acetylcholine Muscarinic M1 Receptor: Kinetic Measurement of Intracellular Calcium Response (AID 943).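 Note: Fluo-4 calcium signal as peak divided by basal fluorescence over 4 min; series mostly up to about 35 µM; nearly all actives have a fitted effect of over 75% in size.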 In a few lines: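 Intracellular calcium flux, recorded with Fluo-4 in a kinetic plate reader, served as signal; the response to carbachol at EC80 (100 nM final) was taken as maximal over minimal fluorescence after a 10 min compound pre-incubation in rat M1-CHO cells.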

The target is the same in test [19]. The test can be described thus: qHTS Assay for Antagonists of Acetylcholine Muscarinic M1 Receptor: Measurement of IP-One Response (AID 944). Note: nearly all actives have a fitted effect of over 75% in size. The method in brief:
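Steps: plate transfected CHO-M1 cells overnight; add test compound, 10 min; add carbachol (200 nM, EC80) in stimulation buffer with LiCl; incubate 30 min; add labelled IP1 tracer and anti-IP1 antibody in lysis buffer; read HTRF after 10 min.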

Pyruvate kinase (Leishmania mexicana), sequence (Q27686 2-499 E452W): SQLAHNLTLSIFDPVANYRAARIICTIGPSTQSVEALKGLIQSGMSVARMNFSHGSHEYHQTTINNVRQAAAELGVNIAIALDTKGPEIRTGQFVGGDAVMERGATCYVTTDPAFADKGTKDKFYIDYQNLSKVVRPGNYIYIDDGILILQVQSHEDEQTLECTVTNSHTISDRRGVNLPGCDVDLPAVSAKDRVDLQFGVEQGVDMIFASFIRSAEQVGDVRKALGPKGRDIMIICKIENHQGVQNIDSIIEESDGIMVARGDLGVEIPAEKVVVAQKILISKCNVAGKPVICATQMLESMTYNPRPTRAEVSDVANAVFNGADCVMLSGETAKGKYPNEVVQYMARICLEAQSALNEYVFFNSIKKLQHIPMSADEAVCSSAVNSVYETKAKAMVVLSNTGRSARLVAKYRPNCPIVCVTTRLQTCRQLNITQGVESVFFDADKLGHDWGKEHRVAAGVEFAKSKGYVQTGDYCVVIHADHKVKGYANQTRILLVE
Pyruvate kinase PKM (Homo sapiens), sequence (P14618 whole entry, looked up): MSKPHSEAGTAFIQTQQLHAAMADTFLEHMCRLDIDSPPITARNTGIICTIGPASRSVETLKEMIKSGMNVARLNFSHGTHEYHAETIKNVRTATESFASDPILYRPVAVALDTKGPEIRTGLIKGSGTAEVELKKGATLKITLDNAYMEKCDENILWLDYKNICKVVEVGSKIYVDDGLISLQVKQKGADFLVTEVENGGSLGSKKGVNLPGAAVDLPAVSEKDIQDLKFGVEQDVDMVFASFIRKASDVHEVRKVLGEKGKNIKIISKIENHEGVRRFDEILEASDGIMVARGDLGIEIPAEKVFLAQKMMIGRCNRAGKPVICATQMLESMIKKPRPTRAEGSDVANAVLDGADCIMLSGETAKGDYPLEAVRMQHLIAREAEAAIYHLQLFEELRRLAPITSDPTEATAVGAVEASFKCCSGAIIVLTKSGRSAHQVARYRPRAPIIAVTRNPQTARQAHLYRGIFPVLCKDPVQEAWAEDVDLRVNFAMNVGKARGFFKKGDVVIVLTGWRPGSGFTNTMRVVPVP
Muscarinic acetylcholine receptor M1 (Rattus norvegicus), sequence (P08482 whole entry, looked up): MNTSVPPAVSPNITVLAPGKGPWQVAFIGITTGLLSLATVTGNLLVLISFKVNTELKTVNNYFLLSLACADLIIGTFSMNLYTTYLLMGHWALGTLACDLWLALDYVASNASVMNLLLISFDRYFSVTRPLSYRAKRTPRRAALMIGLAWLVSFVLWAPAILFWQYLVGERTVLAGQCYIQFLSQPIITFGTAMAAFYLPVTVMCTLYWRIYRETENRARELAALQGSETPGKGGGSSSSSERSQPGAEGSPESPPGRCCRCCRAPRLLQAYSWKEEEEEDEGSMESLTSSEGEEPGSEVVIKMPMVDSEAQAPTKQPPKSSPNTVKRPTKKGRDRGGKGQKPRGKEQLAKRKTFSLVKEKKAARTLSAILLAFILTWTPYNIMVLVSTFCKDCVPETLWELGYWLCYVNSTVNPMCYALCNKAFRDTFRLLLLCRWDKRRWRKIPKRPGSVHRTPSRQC
Alpha-galactosidase (Coffea arabica), sequence (Q42656 whole entry, looked up): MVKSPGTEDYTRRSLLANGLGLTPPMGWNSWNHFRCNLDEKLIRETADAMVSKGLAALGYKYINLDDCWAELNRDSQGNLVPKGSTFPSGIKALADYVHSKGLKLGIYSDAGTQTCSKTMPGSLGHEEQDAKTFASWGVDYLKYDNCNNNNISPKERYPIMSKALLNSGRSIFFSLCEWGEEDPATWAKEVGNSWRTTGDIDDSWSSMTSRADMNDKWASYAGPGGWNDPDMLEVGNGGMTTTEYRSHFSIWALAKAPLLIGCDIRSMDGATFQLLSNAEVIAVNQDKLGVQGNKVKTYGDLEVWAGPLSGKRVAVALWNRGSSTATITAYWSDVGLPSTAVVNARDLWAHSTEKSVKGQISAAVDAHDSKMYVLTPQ
Cytochrome P450 2C19 (Homo sapiens), sequence (P33261 whole entry, looked up): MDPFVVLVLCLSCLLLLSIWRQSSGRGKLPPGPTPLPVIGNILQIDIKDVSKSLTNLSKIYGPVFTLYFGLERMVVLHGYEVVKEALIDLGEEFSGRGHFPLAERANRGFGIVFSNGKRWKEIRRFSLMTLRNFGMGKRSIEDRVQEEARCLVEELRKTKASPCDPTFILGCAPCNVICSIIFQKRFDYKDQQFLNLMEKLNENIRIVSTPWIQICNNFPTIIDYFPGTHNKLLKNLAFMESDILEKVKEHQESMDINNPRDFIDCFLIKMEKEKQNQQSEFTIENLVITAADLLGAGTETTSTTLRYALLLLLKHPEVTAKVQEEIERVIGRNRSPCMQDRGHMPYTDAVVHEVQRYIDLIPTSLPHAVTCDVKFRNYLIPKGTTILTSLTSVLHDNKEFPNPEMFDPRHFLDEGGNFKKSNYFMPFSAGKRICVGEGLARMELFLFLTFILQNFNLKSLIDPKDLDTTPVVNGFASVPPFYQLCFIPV

As to `O=C(CCl)c1ccc(Cl)cc1Cl`, the Potency in test [1] is 3.98 µM (active); in [2], 10 µM (active); in test [3], 12.6 µM (active); in test [4], 15.8 µM (active); in [5], 7.94 µM (active); in test [6], 7.94 µM (active). The Potency was 10 µM (active) in [7]; 15.8 µM (active) in test [8]; 20 µM (active) in test [9]; 20 µM (active) in [10]; 10 µM (active) in test [11]; 6.31 µM (active) in test [12].

Regarding `COC(=O)C1=CCCN(C)C1`, the call in test [13], in test [14], in test [15] and in test [16] was inactive.

As to `CN(C)CCCN1c2ccccc2Sc2ccccc21`, the molecule was classed as inactive in test [16].

On to `CC1=C(CC(=O)O)c2cc(F)ccc2/C1=C\c1ccc(S(C)=O)cc1` (configuration not stated), for which the molecule was called inactive in test [16].

`O=C(O)c1nn(Cc2ccc(Cl)cc2Cl)c2ccccc12`: the Potency result in test [17], in [18] and in test [19] was “inactive” each time. The molecule was classed as inactive in test [13], in [14], in test [15] and in test [16].

As for `COc1cc(C(=O)OCCCN2CCCN(CCCOC(=O)c3cc(OC)c(OC)c(OC)c3)CC2)cc(OC)c1OC`, the molecule was called inactive in [16].

As for `CCCCCCCCC(=O)NCc1ccc(O)c(OC)c1`, the result in test [13], in test [14], in test [15] and in [16] was inactive. Also, in [18], the Potency result is “inactive”.

For `c1cc(CN2CCCCC2)cc(OCCCNc2nc3ccccc3s2)c1`, the call in [16] was inactive.

For `O=C(O)CCc1nc(-c2ccccc2)c(-c2ccccc2)o1`, the result in test [16] was inactive.

With `COc1nc(C)nc(Cl)c1NC1=NCCN1`, in test [16], the molecule was called inactive.

In the case of `COC(=O)[C@@H](N)Cc1ccc(O)c(O)c1`, the molecule was classed as inactive in [16].

On to `O=C1N(c2ccccc2)c2ccccc2C1(Cc1ccncc1)Cc1ccncc1`, for which the molecule was called inactive in test [16].

Regarding `CN(C)C(=O)Oc1cccc([N+](C)(C)C)c1`, the result in test [16] was inactive.

Regarding `O=C1CC2(CCCC2)CC(=O)N1CCCCN1CCN(c2ncccn2)CC1`, in test [16], the call was inactive.

As to `Oc1ccc(O)cc1`, in test [16], the call was inactive.

For `CC(C)(C)c1ccc(C(O)CCCN2CCC(C(O)(c3ccccc3)c3ccccc3)CC2)cc1` (configuration not stated), the call in test [16] was inactive.

As for `CCCCNc1ccc(C(=O)OCCN(C)C)cc1`, the molecule was classed as inactive in test [16].

As to `NC(N)=NC(=O)c1nc(Cl)c(N)nc1N`, the molecule was classed as inactive in test [16].

In the case of `CCNC(=O)N1CCN(CCCC(c2ccc(F)cc2)c2ccc(F)cc2)CC1`, the outcome in test [16] was inactive.

As for `O=C(c1ccc(F)cc1)C1CCN(CCn2c(=O)[nH]c3ccccc3c2=O)CC1`, the call in test [16] was inactive.

`C[n+]1cc2c3c(ccc2c2ccc4cc5c(cc4c21)OCO5)OCO3`: the outcome in test [16] was inactive.

With `CCCC(C(=O)OCCN(CC)CC)(c1ccccc1)c1ccccc1`, the molecule was classed as inactive in [16].

With `CCOC(=O)Nc1ccc(NCc2ccc(F)cc2)nc1N`, the molecule was called inactive in test [16].

For the molecule `CCc1cccc2c3c([nH]c12)C(CC)(CC(=O)O)OCC3` (configuration not stated), the call in test [16] was inactive.

Consider `OCc1cc(C(O)CNCCCCCCOCCCCc2ccccc2)ccc1O` (configuration not stated), for which, in test [16], the outcome was inactive.

For `C[C@]12C=CC(=O)C=C1CC[C@H]1[C@@H]3C[C@@H](O)[C@](O)(C(=O)CO)[C@@]3(C)C[C@H](O)[C@@]12F`, the call in test [16] was inactive.

With `C[N+](C)(C)CCCCCCCCCC[N+](C)(C)C`, the molecule was called inactive in [16].

In the case of `CC(C)NCC(O)COc1ccc(COCCOC(C)C)cc1` (configuration not stated), the molecule was classed as inactive in [16].

For `CCCCNc1c(C(=O)OCC)c(C)nc2c1cnn2CC`, the molecule was called inactive in [16].

For the molecule `N[C@@H](Cc1c[nH]c2ccc(O)cc12)C(=O)O`, the call in test [16] was inactive.

Turning to `CC1=C(CC(=O)O)c2cc(F)ccc2/C1=C\c1ccc(S(C)(=O)=O)cc1`, the result in [16] was inactive.

As for `COc1ccccc1N1CCN(CCCNc2cc(=O)n(C)c(=O)n2C)CC1`, in test [16], the outcome was inactive.

For `CCCOc1ccccc1-c1nc2n[nH]nc2c(=O)[nH]1`, in test [16], the outcome was inactive.

Take `CCCCC1C(=O)N(c2ccccc2)N(c2ccccc2)C1=O`: the molecule was classed as inactive in [16].

Take `CCN(CC)CC(=O)Nc1c(C)cccc1C`: the call in [16] was inactive.

Turning to `Brc1c(NC2=NCCN2)ccc2nccnc12`, the molecule was called inactive in test [16].

Regarding `Cc1ccc(C(=O)Nc2ccc(S(=O)(=O)O)c3cc(S(=O)(=O)O)cc(S(=O)(=O)O)c23)cc1NC(=O)c1cccc(NC(=O)Nc2cccc(C(=O)Nc3cc(C(=O)Nc4ccc(S(=O)(=O)O)c5cc(S(=O)(=O)O)cc(S(=O)(=O)O)c45)ccc3C)c2)c1`, the outcome in test [16] was inactive.

Turning to `COc1ccc2c(c1)c(CC(=O)O)c(C)n2C(=O)c1ccc(Cl)cc1`, the call in test [16] was inactive.

With `O=C1NCN(c2ccccc2)C12CCN(CCCC(c1ccc(F)cc1)c1ccc(F)cc1)CC2`, in test [16], the call was inactive.

`CCC(=O)c1ccc2c(c1)N(CCCN(C)C)c1ccccc1S2`: in test [16], the call was inactive.

With `C#CCN(C)Cc1ccccc1`, the outcome in test [16] was inactive.

As for `Oc1cc(O)c2c(c1)O[C@H](c1ccc(O)c(O)c1)[C@H](O)C2`, in [16], the result was inactive.

Regarding `O=c1[nH]c2ccccc2n1CCCN1CCN(C(c2ccccc2)c2ccccc2)CC1`, in test [16], the molecule was called inactive.

Consider `C[C@]12CCC(=O)C=C1CC[C@@H]1[C@@H]2[C@@H](O)C[C@@]2(C)[C@H]1CC[C@]2(O)C(=O)CO`, for which, in test [16], the molecule was called inactive.

On to `CC1(C)[C@@H]2CC[C@@]1(C)C(=O)C2`, for which, in [6], the Potency result was “inactive”.

With `CCCCCCCCCCCCCCCC[n+]1ccccc1`, the Potency in [7] is 20 µM (active).

Consider `CN(C)c1ccc(C(=C2C=CC(=[N+](C)C)C=C2)c2ccc(N(C)C)cc2)cc1`, for which, in [7], the Potency was 10 µM (active).

`Oc1ccc(Cl)cc1Cc1cc(Cl)ccc1O`: in test [10], the Potency is 25.1 µM (active).
